The text below walks through data of PubChem BioAssay AID488890 (Southern Research Specialized Biocontainment Screening …, 2010).

As a reminder, the inhibition is the relative decrease from the control value, in per cent.

Structures are written as SMILES. In all, about 320,000 compounds went through this assay and about 1,300 (0.41%) were called active. Inconclusive results (about 3%) are left out. No rule for the calls is given here. A selection follows. Potency and affinity values are given separately.

This experiment is described as follows: growth inhibition of non-replicating M. tuberculosis (AID 488890).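 Also: plate controls were DMSO cells for no effect and high antibiotic wells for full effect.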 The note with it: Mycobacterium tuberculosis non-replicating, at 25 µM, stronger effect = higher value.
Take `NC(=O)Cc1nc(-c2ccc(F)cc2)cs1`: the inhibition stood at 8.71%. On to `O=C(CNc1cccc2ccccc12)c1ccc([N+](=O)[O-])cc1`, for which the inhibition came out at 73.1%. With `Cc1ccc(NCC(=O)c2ccc([N+](=O)[O-])cc2)cc1`, the inhibition stood at 68%. Turning to `Cc1ccc(C(=O)CNc2cccc([N+](=O)[O-])c2)cc1`, the inhibition is 11.3%.

As to `O=C(NC(=S)Nc1cccc(F)c1)c1cccc([N+](=O)[O-])c1`, the inhibition is 74%. Consider `CCOC(=O)C1=C(C)N(CCCC(=O)O)C(=O)NC1c1ccccc1Cl` (stereo not given), for which the inhibition is 0.44%. As for `CCOC(=O)C(C)/C(C)=N\Nc1ccc([N+](=O)[O-])cc1[N+](=O)[O-]` (stereo not given), the figure is -5.18%; as for `CCCC1CC(c2csc(N)n2)CCO1` (stereo not given), -0.79%; as for `COc1ccc(OC)c(/C=C/C(=O)Oc2ccc(C(C)=O)cc2)c1`, 64.2%. Consider `O=C(Cn1c(SCC(=O)N2CCCc3ccccc32)nc2ccccc21)N1CCCC1`, for which the inhibition was -11.8%. As for `O=C(NNC(=O)C1CCC1)c1ccc(Br)cc1`, the figure is 3.14%; as for `O=C(NNC(=O)c1ccc(Br)cc1)c1ccncc1`, 41.7%; as for `C/C(NC1CCCCC1)=C(/C#N)C(=O)NCCN1CCOCC1`, 1.64%. Regarding `O=[N+]([O-])c1cnc(Nc2ccccc2)nc1Nc1ccccc1`, the inhibition worked out at 0.51%. As for `CC(=O)OCC(=O)Nc1ccc([N+](=O)[O-])cc1Cl`, the inhibition was -21.2%. Regarding `Cc1cc(O)c(NC(=O)c2cc([N+](=O)[O-])ccc2Cl)cc1C`, the inhibition turned out to be 32.1%. As for `CN(C)C(=O)Oc1ccc2ccccc2c1Cl`, the inhibition worked out at 5.7%. Turning to `O=C(CSc1ccccc1F)NCCN1C(=O)CSC1=O`, the inhibition is -0.52%.

As to `O=C(O)CN1C(c2ccccc2)=Nc2ccc(Br)cc2C1c1ccccc1` (stereo not given), the inhibition is -0.36%. Regarding `CCOC(=O)c1cc2c(ccc3ccccc32)oc1=O`, the inhibition came out at 74.5%.

With `O=C(O)c1cc2c(ccc3ccccc32)oc1=O`, the inhibition was -4.26%. Turning to `Cc1cccc(OCC(=O)NCC(C)(C)N2CCOCC2)c1`, the inhibition was 5.72%. Consider `CCOC(=O)N1CCC(c2[nH][nH]c(=O)c2C)CC1`, for which the inhibition was -7.47%. Turning to `CCCCn1c(=O)c(CCC(=O)OCC(=O)NC(C)c2ccccc2)nc2ccccc21` (stereo not given), the inhibition came out at 55.8%.

`Cc1cccc(-n2c(/C=C/c3ccc([N+](=O)[O-])o3)nc3ccccc3c2=O)c1`: the inhibition was 28.4%. On to `Cn1c(/C=C/c2ccccc2[N+](=O)[O-])nc2ccccc2c1=O`, for which the inhibition is -6.23%. As to `Cc1cc(=O)oc(C)c1C(=O)OCC(=O)c1ccc(Cl)cc1`, the inhibition was determined as 72.7%. The value for `O=C(NCCCN1CCOCC1)c1cc2ccccc2o1` was -15.4%; that for `Cc1ccc(C2=C(O)c3ccccc3C(=O)C2=O)cc1` was 71.2%. Turning to `O=C1C(c2ccncc2)=C(O)c2ccccc21`, the inhibition stood at 26.2%. Turning to `Cc1cccc(NC(=S)N2CCN(c3cc(C)ccc3C)CC2)c1`, the inhibition was -5.31%.

For the compound `O=c1[nH]c2ccccc2nc1-c1ccc(Cl)cc1`, the inhibition was -0.23%. In the case of `O=c1[nH]c2ccccc2nc1-c1ccccc1`, the inhibition is -4.14%. For `CN(C)CC/C=C1/c2cc(F)ccc2Sc2ccc(Cl)cc21`, the inhibition is 79.7%. Take `CN(C)CC/C=C1/c2ccccc2Sc2ccc(Cl)cc21`: the inhibition is 75.6%. As for `Cc1ccc(OCC(=O)N/N=C2/SCC(=O)N2Cc2ccccc2)cc1`, the inhibition turned out to be 29.3%. Consider `CC(CN1CCN(C/C=C/c2ccccc2)CC1)c1ccccc1` (stereo not given), for which the inhibition amounted to 2.29%.

As to `COC(CNC(=O)c1cccnc1)OC`, the inhibition was -3.72%. With `COC(CNC(=O)c1coc2nc3ccccc3nc12)OC`, the inhibition was determined as 5.54%. In the case of `COc1ccc(Cl)cc1NC(=O)CN(C)C(=O)C12CC3CC(CC(Cl)(C3)C1)C2`, the inhibition was determined as 41.4%. For `COc1cccc(NC(=O)CCC(=O)NCc2ccco2)c1`, the inhibition was -7.17%. As for `CCOc1ccc(C(=O)NCc2cccs2)cc1`, the inhibition stood at 44.9%. As for `O=C1c2ccccc2C(=O)N1c1ccc(Cl)cn1`, the inhibition is 7.35%. Turning to `O=C1c2cccc3c([N+](=O)[O-])ccc(c23)C(=O)N1CCc1ccccn1`, the inhibition worked out at 33.7%. As for `Cc1ccc(C(=O)O)cc1N1C(=O)c2cccc3c([N+](=O)[O-])ccc(c23)C1=O`, the figure is 3.01%. As to `O=C1c2cccc3cccc(c23)C(=O)N1c1ccccn1`, the inhibition was -12.3%. As to `O=C1c2ccc([N+](=O)[O-])cc2C(=O)N1c1ccc(Cl)cn1`, the inhibition was -16.1%. For `O=C1c2ccccc2C(=O)N1c1cc([N+](=O)[O-])ccn1`, the inhibition was 4.94%. As for `CC(=O)Nc1cccc2c1C(=O)N(c1ccc(OC(C)=O)cc1)C2=O`, the figure is 19%; as for `Cc1ccc(N2C(=O)c3cccc4c([N+](=O)[O-])ccc(c34)C2=O)c2cccnc12`, 7.23%. As for `COc1ccc(CCN(C)C(=O)CSc2nnc(-c3ccco3)o2)cc1OC`, the inhibition is -6.6%. For `C=CCn1c(SCC(=O)Nc2ccc(NC(=O)c3ccco3)c(OC)c2)nnc1-c1ccncc1`, the inhibition worked out at 13.9%.

Take `Cc1ccccc1OCC(=O)NCCCNC(=O)c1cccnc1`: the inhibition was -5.91%.

In the case of `COc1cccc(-c2nnc(-c3ccco3)o2)c1`, the inhibition worked out at 65.8%. As for `Cc1ccccc1Oc1ncnc(N)c1[N+](=O)[O-]`, the inhibition is 6.54%.

For `Cc1cccc(Oc2ncnc(N)c2[N+](=O)[O-])c1C`, the inhibition stood at 29.9%. Consider `Cc1ccccc1C(=O)NCC(=O)OCCCOC(=O)CNC(=O)c1ccccc1C`, for which the inhibition is -9.69%.

As to `O=C1CN(C(=O)CNCc2ccccc2Cl)c2ccccc2N1`, the inhibition was found to be 9.45%. `Cc1ccc(-c2cc(-c3ccc(F)cc3)n[nH]2)c(O)c1`: the inhibition was -3.72%.

Regarding `CN(C)CCOC(=O)/C(=C/c1cn(C)c2ccccc12)NC(=O)c1ccccc1`, the inhibition is -4.57%. Take `Cc1ccc(S(=O)(=O)CCC(=O)OCC(=O)c2ccc(C)c(C)c2)cc1`: the inhibition was determined as 73.6%. For `Cc1ccc(C(=O)CCS(=O)(=O)c2ccc(F)cc2)cc1`, the inhibition came to 69.2%. As for `Cc1ccc(C)c(OCc2nnc(NC(=O)c3ccc4c(c3)OCO4)s2)c1`, the figure is 6.85%.

Turning to `O=C1NC2(CCCCC2)NN1c1ccccc1`, the inhibition is 18.6%.

As to `O=C1NC2(CCC3(CC2)OCCO3)NN1c1ccccc1`, the inhibition worked out at 14.8%. The value for `O=C(O)Cc1ccc(Oc2ncc(C(F)(F)F)cc2Cl)cc1` was -16.8%; that for `O=C(CCCc1nc(-c2ccccc2)no1)Nc1cccnc1` was 34.2%. As for `Cc1cccc(-c2noc(CCCC(=O)Nc3cccnc3)n2)c1`, the figure is 32.7%. In the case of `O=[N+]([O-])c1ccc2ncnc(Nc3ccc4c(c3)OCCO4)c2c1`, the inhibition worked out at 21.4%.

For `CCOC(=O)c1sc2nc3n(c(=O)c2c1C)CCC3`, the inhibition was 1.86%.

In the case of `Cc1c(C(=O)OCc2ccc(F)cc2)sc2nc3n(c(=O)c12)CCC3`, the inhibition was 29.2%. `COc1ccc(N2CCN(c3ccc(N)cc3C#N)CC2)cc1`: the inhibition is -1.74%. As to `N#Cc1cc(N)ccc1Sc1ccccc1`, the inhibition stood at 9.77%. With `CS(=O)(=O)N(CC(=O)NCCC1=CCCCC1)c1ccc2c(c1)OCO2`, the inhibition was -1.16%. In the case of `COc1ccc(-c2cc(C(=O)NCCN3CCOCC3)no2)cc1OC`, the inhibition was -10.1%.
